# Data: PubChem BioAssay (NCATS)
# Records with an inconclusive call do not appear. The source made the active and inactive calls. Unless noted, the call rests on the fitted dose curve; in most records, active means well fitted curve in either direction with a large enough effect (not every such curve was filed as active); inconclusive means small, poorly fitted or top-dose-only effect, or another doubt; inactive means flat fitted curve, though single readings scatter.
# Columns and labels:
# [1] = molecular target: Lysosomal acid glucosylceramidase (Homo sapiens) (UniProt P04062); assay: Glucocerebrosidase-p2 (AID 348; in the data active means potency below about 10 µM; further: potency means the concentration at half of the fitted maximal effect); conditions: purified GBA, blue fluorogenic substrate, 40 min
# Lysosomal acid glucosylceramidase (Homo sapiens), sequence (P04062 whole entry, looked up): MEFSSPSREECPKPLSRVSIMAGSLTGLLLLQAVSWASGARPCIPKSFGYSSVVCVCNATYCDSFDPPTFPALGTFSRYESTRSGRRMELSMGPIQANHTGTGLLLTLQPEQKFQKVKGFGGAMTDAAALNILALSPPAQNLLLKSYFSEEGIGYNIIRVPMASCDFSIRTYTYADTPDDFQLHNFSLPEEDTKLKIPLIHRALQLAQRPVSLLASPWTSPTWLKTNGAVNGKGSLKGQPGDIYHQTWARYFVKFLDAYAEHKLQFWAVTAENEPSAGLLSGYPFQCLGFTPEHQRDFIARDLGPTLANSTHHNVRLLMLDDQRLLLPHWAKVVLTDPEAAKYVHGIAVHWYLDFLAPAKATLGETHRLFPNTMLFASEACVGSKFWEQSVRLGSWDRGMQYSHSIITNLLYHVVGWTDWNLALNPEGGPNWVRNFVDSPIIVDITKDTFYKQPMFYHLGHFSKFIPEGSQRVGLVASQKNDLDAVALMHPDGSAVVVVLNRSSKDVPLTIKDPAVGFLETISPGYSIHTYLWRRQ
# Procedure, shortened: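 Normal human glucocerebrosidase (0.2 nM) with blue fluorogenic substrate (80 uM final) in citrate/phosphate pH 5.9 with 10mM sodium taurocholate, 0.01% tween-20; 40 min RT, NaOH/glycine stop; fluorescence Ex 365/Em 440; AC50 from a titration from 0.6 nM upwards.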
# [2] = AP1 Signaling Pathway (AID 357); conditions: ME-180 AP-1-bla reporter, EGF-induced, beta-lactamase ratio, 5 h; at 7.69 µM (top of the series) unless noted;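 further: ME-180 reporter cells stimulated with EGF at its EC50 level; on the % scale 0 is the no-effect control and ±100 the full control effect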
# Procedure, shortened: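 Cells are seeded overnight, exposed to compound titrations and an EC50 level of EGF for 5 hours at 37 °C, then loaded with CCF4 dye for 2.5 hours. Beta-lactamase activity under the AP-1 element is read as a blue/green ratio.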
# [3] = molecular target: Cytochrome P450 1A2 (Homo sapiens) (UniProt P05177); assay: p450-cyp1a2 (AID 410; calls by dose curve; further: potency means the concentration at half of the fitted maximal effect;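 on activity change, negative = inhibition: -100% = full effect of reference inhibitor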); conditions: recombinant CYP1A2, luciferin-ME demethylation, luminescence; series mostly up to 57 µM
# Cytochrome P450 1A2 (Homo sapiens), sequence (P05177 whole entry, looked up): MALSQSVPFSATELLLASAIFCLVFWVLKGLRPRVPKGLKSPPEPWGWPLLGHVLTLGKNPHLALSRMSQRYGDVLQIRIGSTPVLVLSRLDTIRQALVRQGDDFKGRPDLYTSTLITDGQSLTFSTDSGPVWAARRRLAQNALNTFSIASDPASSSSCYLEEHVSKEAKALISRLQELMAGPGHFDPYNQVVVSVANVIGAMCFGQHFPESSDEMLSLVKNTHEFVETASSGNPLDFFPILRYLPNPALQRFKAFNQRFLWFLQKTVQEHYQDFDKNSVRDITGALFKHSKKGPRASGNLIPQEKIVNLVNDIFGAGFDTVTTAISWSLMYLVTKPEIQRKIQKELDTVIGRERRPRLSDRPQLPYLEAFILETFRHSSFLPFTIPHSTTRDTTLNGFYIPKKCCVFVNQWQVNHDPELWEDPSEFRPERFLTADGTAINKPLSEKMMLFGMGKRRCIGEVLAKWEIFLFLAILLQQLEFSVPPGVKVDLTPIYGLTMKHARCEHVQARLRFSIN
# Procedure, shortened: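 Read-out is luminescence from luciferin produced by CYP1A2 demethylation of Luciferin-ME (100uM, at Km). Detection reagent stopped the 60 min NADPH-dependent reaction; signals were normalized to 57 uM furafylline.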
# [4] = Stat Signaling Pathway (AID 446); conditions: ME-180 SIE beta-lactamase reporter, IL-6 stimulated, 5 h; at 7.69 µM (top of the series) unless noted;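 further: ME-180 cervical cancer cells given 40 pM IL-6 alongside compound; SIE-controlled beta-lactamase reporter measured as 460/530 nm FRET emission ratio; on the % scale 0 is the no-effect control and ±100 the full control effect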
# Procedure, shortened: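 Overnight-plated ME-180 cells bearing a STAT Inducible Element beta-lactamase reporter; 5 h co-exposure to compound and 40 pM IL-6; values normalized to 300 pM IL-6 and 125 nM JAK inhibitor controls.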
# [5] = molecular target: Glucocorticoid receptor (Homo sapiens) (UniProt P04150); assay: GR-EFC Redistribution (AID 451; calls by dose curve; further: potency means the concentration at half of the fitted maximal effect); conditions: CHO-K1 GR-EFC translocation, beta-gal luminescence, 2 h
# Glucocorticoid receptor (Homo sapiens), sequence (P04150 whole entry, looked up, the tested form may be a part): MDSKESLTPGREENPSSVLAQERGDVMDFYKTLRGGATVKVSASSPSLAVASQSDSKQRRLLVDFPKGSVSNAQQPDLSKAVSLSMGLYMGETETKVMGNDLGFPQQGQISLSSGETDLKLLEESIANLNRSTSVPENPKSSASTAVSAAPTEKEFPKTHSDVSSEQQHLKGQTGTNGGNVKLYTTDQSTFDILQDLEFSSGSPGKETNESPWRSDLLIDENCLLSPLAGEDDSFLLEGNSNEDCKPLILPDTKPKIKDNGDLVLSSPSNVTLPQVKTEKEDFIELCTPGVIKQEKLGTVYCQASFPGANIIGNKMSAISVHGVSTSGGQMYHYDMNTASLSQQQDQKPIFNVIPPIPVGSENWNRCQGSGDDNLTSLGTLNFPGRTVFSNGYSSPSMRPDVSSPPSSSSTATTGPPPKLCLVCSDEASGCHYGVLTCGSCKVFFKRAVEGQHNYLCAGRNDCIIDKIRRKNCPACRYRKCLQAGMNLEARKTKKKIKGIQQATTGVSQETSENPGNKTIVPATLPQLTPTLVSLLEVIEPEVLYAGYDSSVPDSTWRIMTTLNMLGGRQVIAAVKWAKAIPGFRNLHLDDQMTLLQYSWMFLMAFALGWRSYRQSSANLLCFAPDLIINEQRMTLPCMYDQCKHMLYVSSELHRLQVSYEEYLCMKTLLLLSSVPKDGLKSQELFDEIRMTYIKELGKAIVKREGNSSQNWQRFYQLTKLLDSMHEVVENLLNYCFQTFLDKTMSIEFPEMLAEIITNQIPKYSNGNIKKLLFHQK
# Procedure, shortened: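 CHO-K1 cells stably expressing nuclear-localized β-gal enzyme acceptor and GR fused C-terminally to the enzyme donor fragment; ligand-driven nuclear translocation restores β-gal by complementation. Compounds titrated up to 46 uM final, 2 h at 37 °C; luminescence read.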
# [6] = molecular target: Mitogen-activated protein kinase 10 (Mus musculus) (UniProt Q61831); assay: JNK3 AlphaScreen Assay (AID 530); conditions: JNK3 lysate, c-Jun phosphorylation; series mostly up to 57.1 µM;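 further: kinase came from lysate of stimulated human HepG2 cells; signal reports phosphorylation of biotinylated GST-cJun 1-79 at Ser73 with 10 µM ATP; on the % scale 0 is the no-effect control and ±100 the full control effect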
# Procedure, shortened: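 Biotinylated GST-cJun(1-79) served as substrate for JNK3 in HepG2 lysates stimulated with IL-1beta and TNF-alpha. ATP was 10 uM final, pH 7.6. Ser73 phosphorylation was quantified by AlphaScreen (680 nm excitation).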
# [7] = molecular target: 3',5'-cyclic-AMP phosphodiesterase 4B (Homo sapiens) (UniProt Q07343); assay: qHTS Assay for Inhibitors of PDE-IV (AID 607; active means well fitted activation curve with a large enough effect in the main read-out, with a control signal flat, not every such curve was filed as active; further: % of control where 0% means no effect); conditions: HEK293 ACTOne CNG channel cells, membrane potential fluorescence; series mostly up to 22.9 µM
# 3',5'-cyclic-AMP phosphodiesterase 4B (Homo sapiens), sequence (Q07343 whole entry, looked up): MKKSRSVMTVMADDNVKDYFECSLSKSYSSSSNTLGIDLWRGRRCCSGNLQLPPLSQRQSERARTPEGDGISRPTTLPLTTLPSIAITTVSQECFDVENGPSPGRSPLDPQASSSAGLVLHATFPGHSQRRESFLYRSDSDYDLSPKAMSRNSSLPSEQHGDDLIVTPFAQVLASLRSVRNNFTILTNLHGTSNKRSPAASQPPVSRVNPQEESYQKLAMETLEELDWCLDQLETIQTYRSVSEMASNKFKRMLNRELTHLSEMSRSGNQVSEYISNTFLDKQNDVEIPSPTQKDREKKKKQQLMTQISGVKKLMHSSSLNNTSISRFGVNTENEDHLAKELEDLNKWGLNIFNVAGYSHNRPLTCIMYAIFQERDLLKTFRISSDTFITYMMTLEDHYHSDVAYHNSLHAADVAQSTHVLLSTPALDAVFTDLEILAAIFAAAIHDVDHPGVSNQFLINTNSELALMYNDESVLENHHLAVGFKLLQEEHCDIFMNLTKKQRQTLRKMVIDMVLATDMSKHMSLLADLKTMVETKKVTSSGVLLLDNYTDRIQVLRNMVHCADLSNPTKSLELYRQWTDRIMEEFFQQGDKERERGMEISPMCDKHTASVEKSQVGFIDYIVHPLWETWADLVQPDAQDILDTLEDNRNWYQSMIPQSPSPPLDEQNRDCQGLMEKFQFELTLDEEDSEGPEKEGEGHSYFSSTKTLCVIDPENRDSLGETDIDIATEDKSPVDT
# Procedure, shortened: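 Live HEK293 cells with a modified cyclic nucleotide-gated (CNG) channel report intracellular cAMP via membrane-potential dye fluorescence (ex 535/em 590 nm). Endogenous PDE-IV was targeted. Compounds were tested at up to 22.9 uM final; RO 20-1724 100 uM served as control.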
# [8] = molecular target: Cytochrome P450 3A4 (Homo sapiens) (UniProt P08684); assay: qHTS Assay for Inhibitors and Substrates of Cytochrome P450 3A4 (AID 884; active means well fitted curve in the direction sought with a large enough effect; an effect the other way counts as inactive or inconclusive; further: on the % scale 0 is the no-effect control and ±100 the full control effect; nearly all actives have a fitted effect of over 50% in size); conditions: recombinant CYP3A4, Luciferin-PPXE luminescence; series mostly up to 57.1 µM
# Cytochrome P450 3A4 (Homo sapiens), sequence (P08684 whole entry, looked up): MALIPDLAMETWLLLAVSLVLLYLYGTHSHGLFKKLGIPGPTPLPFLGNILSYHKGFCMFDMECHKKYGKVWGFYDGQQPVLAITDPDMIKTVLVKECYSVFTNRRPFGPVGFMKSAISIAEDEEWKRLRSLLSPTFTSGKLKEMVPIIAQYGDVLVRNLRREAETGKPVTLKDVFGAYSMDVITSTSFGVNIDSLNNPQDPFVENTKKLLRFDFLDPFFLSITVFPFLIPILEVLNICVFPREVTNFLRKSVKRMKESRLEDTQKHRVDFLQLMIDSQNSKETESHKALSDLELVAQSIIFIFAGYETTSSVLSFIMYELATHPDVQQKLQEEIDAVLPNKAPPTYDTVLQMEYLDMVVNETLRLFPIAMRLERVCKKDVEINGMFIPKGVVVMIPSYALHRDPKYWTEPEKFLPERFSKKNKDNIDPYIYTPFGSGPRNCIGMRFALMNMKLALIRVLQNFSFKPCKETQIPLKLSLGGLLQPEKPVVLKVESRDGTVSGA
# Procedure, shortened: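 Luminescent readout of luciferin produced by CYP3A4 (20 nM) dealkylation of Luciferin-PPXE, 25 uM (its KM). NADPH-driven reaction ran 60 min at RT after 10 min compound preincubation; data scaled to 57 uM ketoconazole as 100% inhibition.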
# [9] = molecular target: Cytochrome P450 3A4 (Homo sapiens) (UniProt P08684); assay: qHTS Assay for Activators of Cytochrome P450 3A4 (AID 885; active means well fitted curve in the direction sought with a large enough effect; an effect the other way counts as inactive or inconclusive; further: nearly all actives have a fitted effect of over 65% in size; further: potency means the concentration at half of the fitted maximal effect); conditions: recombinant CYP3A4, Luciferin-PPXE luminescence, 60 min; series mostly up to 57.1 µM
# Procedure, shortened: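 Using 20nM recombinant human CYP3A4 in potassium phosphate (200mM), substrate Luciferin-PPXE at 25uM, luminescent luciferin detection followed a 60-min RT NADPH reaction; data scaled to 57 uM ketoconazole.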
# [10] = qHTS Assay for Lipid Storage Modulators (AID 1519; calls by dose curve); conditions: Drosophila S3 cells, BODIPY lipid droplet/cell ratio, laser cytometry, cells loaded with oleic acid; for activity change, negative = inhibition: at 57.5 µM (top of the series)
# Procedure, shortened: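 Cells seeded at 5,000 per well were treated with compounds over a concentration series and loaded with oleic acid (400 uM, as added). Lipid droplet fluorescence (488 nm excitation, 500-530 nm channel) was read by laser-scanning cytometry and normalized to 20 uM Triacsin C.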
# [11] = Primary qHTS for small molecule stabilizers of the endoplasmic reticulum resident proteome: Secreted ER Calcium Modulated Protein (SERCaMP) assay (AID 1508630; active means well fitted curve in the direction sought with a large enough effect; an effect the other way counts as inactive or inconclusive; further: on the % scale 0 is the no-effect control and ±100 the full control effect); conditions: SH-SY5Y GLuc-SERCaMP (Gaussia luciferase released on ER calcium loss) secretion, thapsigargin, luminescence; series mostly up to 38.4 µM
# Procedure, shortened: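 The SH-SY5Y reporter protocol was run at 3 concentrations up to 38.3 uM (primary) or 11 concentrations (follow-up): 16 h compound, 100 nM thapsigargin for 4 h, then extracellular luciferase luminescence.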
# [12] = NFAT Signaling Pathway (AID 444); conditions: Jurkat NFAT-bla M1, carbachol, beta-lactamase ratio, 5 h; at 7.69 µM (top of the series) unless noted
# Procedure, shortened: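 Jurkat cells carrying an NFAT-driven β-lactamase reporter and co-transfected muscarinic M1 receptor were treated with compound plus carbachol (1 uM final, an EC50 level) for 5 h at 37 °C. CCF4 loading followed for 1 h at RT; 460/530 nm ratio gave %activity.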
# [13] = molecular target: Glucocorticoid receptor (Homo sapiens) (UniProt P04150); assay: GR-GFP Redistribution (AID 450;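 active means compounds whose dose series gives a full or clear partial fitted curve of increased nuclear translocation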; further: potency means the concentration at half of the fitted maximal effect); conditions: U2OS GR-GFP nuclear translocation, laser cytometry, 2 h
# [14] = molecular target: Ubiquitin carboxyl-terminal hydrolase 1 (Homo sapiens) (UniProt O94782); assay: Inhibitors of USP1/UAF1: Pilot qHTS (AID 504865; active means well fitted curve in the direction sought with a large enough effect; an effect the other way counts as inactive or inconclusive;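 further: rhodamine fluorescence freed from ubiquitin-rhodamine substrate followed over time; top concentration of the series differs between compounds; on the % scale 0 is the no-effect control and ±100 the full control effect; nearly all actives have a fitted effect of over 35% in size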); conditions: purified USP1/UAF1, Ub-rhodamine cleavage fluorescence; series mostly up to 54.9 µM
# Ubiquitin carboxyl-terminal hydrolase 1 (Homo sapiens), sequence (O94782 whole entry, looked up): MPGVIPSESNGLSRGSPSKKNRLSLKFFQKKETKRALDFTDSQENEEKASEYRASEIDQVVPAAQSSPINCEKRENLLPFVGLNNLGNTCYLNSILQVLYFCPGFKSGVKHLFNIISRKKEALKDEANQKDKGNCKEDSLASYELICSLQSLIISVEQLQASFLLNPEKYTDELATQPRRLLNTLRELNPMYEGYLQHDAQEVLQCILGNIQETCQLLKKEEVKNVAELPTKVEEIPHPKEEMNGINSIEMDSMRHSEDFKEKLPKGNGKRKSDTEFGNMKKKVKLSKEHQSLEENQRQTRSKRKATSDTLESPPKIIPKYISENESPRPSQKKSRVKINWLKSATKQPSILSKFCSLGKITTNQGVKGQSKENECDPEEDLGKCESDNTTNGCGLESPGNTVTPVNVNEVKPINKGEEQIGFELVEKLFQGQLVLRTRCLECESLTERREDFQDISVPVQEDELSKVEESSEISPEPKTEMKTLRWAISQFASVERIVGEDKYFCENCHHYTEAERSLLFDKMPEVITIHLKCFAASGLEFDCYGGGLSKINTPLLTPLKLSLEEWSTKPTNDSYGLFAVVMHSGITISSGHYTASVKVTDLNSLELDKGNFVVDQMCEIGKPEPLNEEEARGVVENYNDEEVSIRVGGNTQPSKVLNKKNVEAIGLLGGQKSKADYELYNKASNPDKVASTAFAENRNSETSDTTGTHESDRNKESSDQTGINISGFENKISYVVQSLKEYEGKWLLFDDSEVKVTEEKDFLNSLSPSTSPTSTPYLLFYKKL
# Procedure, shortened: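 Kinetic fluorescence assay: 1nM USP1/UAF1, 15 min compound preincubation, then 150nM Ub-Rho; 480/540 nm.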
# [15] = qHTS Assay for Identification of Small Molecule Agonists for Hypoxia Response Element Signaling Pathway (AID 914; active means well fitted activation curve with a large enough effect in the signal ratio, with a control signal flat, not every such curve was filed as active; the % refers to the signal ratio; further: potency means the concentration at half of the fitted maximal effect; on activation: % of control where 0% means no effect); conditions: ME-180 (cervical carcinoma) HRE-bla reporter, beta-lactamase ratio, CoCl2, 17 h; activation: stronger effect = higher value
# Procedure, shortened: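 Compounds in a titration series were added to ME-180 reporter cells alongside an EC50 level of CoCl2. After 17 hours, beta-lactamase activity was read as the 460nm/530nm emission ratio of CCF4, giving AC50 values.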
# [16] = molecular target: Dual specificity protein kinase CLK4 (Homo sapiens) (UniProt Q9HAZ1); assay: qHTS Assay for Inhibitors of CDC-like Kinase 4 (Kinase-Glo Assay) (AID 1770; active means well fitted curve in the direction sought with a large enough effect; an effect the other way counts as inactive or inconclusive; further: on the % scale 0 is the no-effect control and ±100 the full control effect; nearly all actives have a fitted effect of over 65% in size); conditions: recombinant Clk4, Kinase-Glo ATP depletion luminescence; series mostly up to 66.7 µM
# Dual specificity protein kinase CLK4 (Homo sapiens), sequence (Q9HAZ1 whole entry, looked up): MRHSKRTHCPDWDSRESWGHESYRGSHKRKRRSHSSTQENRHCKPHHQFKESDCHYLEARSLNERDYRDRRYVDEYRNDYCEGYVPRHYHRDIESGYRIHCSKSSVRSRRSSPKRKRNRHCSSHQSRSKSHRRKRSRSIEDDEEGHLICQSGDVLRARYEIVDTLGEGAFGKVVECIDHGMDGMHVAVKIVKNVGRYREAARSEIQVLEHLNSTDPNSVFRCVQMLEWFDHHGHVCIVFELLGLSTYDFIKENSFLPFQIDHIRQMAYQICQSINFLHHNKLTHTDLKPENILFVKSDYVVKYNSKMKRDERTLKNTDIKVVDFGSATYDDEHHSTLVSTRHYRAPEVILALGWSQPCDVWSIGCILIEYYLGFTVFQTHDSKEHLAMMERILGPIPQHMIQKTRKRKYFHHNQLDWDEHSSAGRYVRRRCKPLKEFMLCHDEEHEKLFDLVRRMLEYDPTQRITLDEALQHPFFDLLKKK
# Procedure, shortened: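 Inhibition was judged from remaining ATP, measured by Ultra-Glo luciferase bioluminescence after Clk4 (25 nM) had acted on RS peptide at 1 uM ATP for 4.5 hours, room temperature.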
# [17] = molecular target: Dual specificity protein kinase CLK4 (Homo sapiens) (UniProt Q9HAZ1); assay: qHTS Assay for Inhibitors of CDC-like Kinase 4 (ADP-Glo Assay) (AID 1771; active means well fitted curve in the direction sought with a large enough effect; an effect the other way counts as inactive or inconclusive; further: on the % scale 0 is the no-effect control and ±100 the full control effect; nearly all actives have a fitted effect of over 70% in size); conditions: recombinant CLK4, ADP-Glo luminescence; series mostly up to 80 µM
# Procedure, shortened: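 In this ADP-Glo format, 1 uM ATP and 100 uM RS peptide served as substrates for 25 nM Clk4 in Mg2+/EGTA/DTT/Triton buffer; reactions ran 1 hr at room temperature before luminescent ADP quantification.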
# [18] = measured here: cell count channel max response
# [19] = measured here: lipid channel max response
SMILES,Potency [1],"activity change, negative = inhibition [2]",Potency [3],"activity, negative = inhibition [4]",Potency [5],outcome [6],Potency [7],Potency [8],Potency [9],"activity change, negative = inhibition [10]","max response [10, 18] [%]","max response [10, 19] [%]",Potency [11],"activity change, negative = inhibition [12]",Potency [13],Potency [14],Potency [15],activation [15],Potency [16],Potency [17]
O=C(c1cccc(F)c1)N1CCC2(CC1)CCN(c1ccccc1)CC2,> 11.4 µM (inactive),-0.371% (inactive),15.8 µM (active),-10.8% (inactive),> 46 µM (inactive),inactive,inactive,inactive,7.94 µM (active),3.88% (inactive),-3.82,4.22,inactive,–,–,–,–,–,–,–
COCC(=O)N1CCC2(CCCN(Cc3cc(C(F)(F)F)cc(C(F)(F)F)c3)C2)CC1,> 11.4 µM (inactive),-15.5% (inactive),inactive,3.96% (inactive),–,inactive,inactive,–,inactive,-0.278% (inactive),26.3,28.3,inactive,–,–,–,–,–,–,–
CN(C)Cc1ccccc1-c1cncnc1Nc1ccncc1,> 11.4 µM (inactive),-25.5% (inactive),–,5.07% (inactive),> 46 µM (inactive),inactive,inactive,–,–,4.9% (inactive),13.6,17.6,inactive,10.2% (inactive),> 46 µM (inactive),inactive,–,–,–,–
O=C(Nc1ccccc1)N1CC2(CCN(C(=O)c3cccc(F)c3)CC2)C1,> 11.4 µM (inactive),13.2% (inactive),–,0.524% (inactive),> 46 µM (inactive),inactive,inactive,–,–,5.53% (inactive),9.88,20.2,inactive,14.3% (inactive),–,–,–,–,–,–
COc1ccc(C(=O)N2CCC3(CC2)CN(c2ccncc2)C3)cc1,> 11.4 µM (inactive),4.67% (inactive),inactive,5.81% (inactive),> 46 µM (inactive),–,inactive,–,inactive,-1.18% (inactive),-4.69,-4.19,–,-16% (inactive),–,–,–,–,–,–
CN1CCN(c2ncc3nc(-c4cccs4)c(=O)n(CCC#N)c3n2)CC1,> 11.4 µM (inactive),–,15.8 µM (active),–,> 46 µM (inactive),inactive,inactive,–,inactive,0.733% (inactive),11.3,9.27,inactive,–,> 9.22 µM (inactive),inactive,3.16 µM (active),–,–,–
O=C(c1ccco1)N1CCC2(CC1)CN(c1ccccc1)C2,> 11.4 µM (inactive),-1.6% (inactive),inactive,-9.25% (inactive),> 46 µM (inactive),inactive,inactive,inactive,15.8 µM (active),6.46% (inactive),15.8,25.8,inactive,–,–,–,–,-3.45% (inactive),–,–
COCCn1c(=O)c(-c2cc(F)cc(F)c2)nc2cnc(N3CCOCC3)nc21,> 11.4 µM (inactive),11.2% (inactive),12.6 µM (active),–,> 46 µM (inactive),inactive,inactive,–,–,6.45% (inactive),22.1,26.7,–,18.8% (inactive),> 9.22 µM (inactive),inactive,–,–,inactive,inactive
CC(C)NC(=O)N1CCCC2(CCN(C(=O)c3ccncc3)CC2)C1,> 11.4 µM (inactive),-8.19% (inactive),inactive,-5.11% (inactive),> 46 µM (inactive),inactive,inactive,–,inactive,–,–,–,inactive,8.27% (inactive),–,–,–,–,–,–
O=C(c1ccco1)N1CCC2(CC1)CCN(c1ncccn1)CC2,> 11.4 µM (inactive),-7.74% (inactive),–,-7.06% (inactive),> 46 µM (inactive),inactive,inactive,–,–,5.72% (inactive),9.29,18.4,inactive,-8.3% (inactive),–,–,–,–,–,–
COc1ccc(NC(=O)N2CC3(CCN(S(C)(=O)=O)CC3)C2)cc1,> 11.4 µM (inactive),-11.2% (inactive),inactive,5.18% (inactive),> 46 µM (inactive),inactive,inactive,–,–,–,–,–,inactive,24.5% (inactive),–,–,–,–,–,–
COc1ccc(Oc2ncc3nc(C)c(=O)n(Cc4cccc(OC)c4)c3n2)cc1,> 11.4 µM (inactive),-16% (inactive),–,-8.96% (inactive),> 46 µM (inactive),inactive,–,–,–,4.03% (inactive),6.56,8.3,–,6.92% (inactive),> 9.22 µM (inactive),inactive,–,–,inactive,inactive
CN(C)c1ncc2nc(-c3ccccc3)c(=O)n(Cc3ccc(F)cc3)c2n1,> 11.4 µM (inactive),–,12.6 µM (active),178% [activator] (active),> 46 µM (inactive),–,inactive,–,–,–,–,–,inactive,–,> 9.22 µM (inactive),inactive,0.501 µM (active),–,inactive,inactive
O=c1c(-c2cc(F)cc(F)c2)nc2cnc(N3CCOCC3)nc2n1C1CC1,> 11.4 µM (inactive),7.91% (inactive),1 µM (active),–,> 46 µM (inactive),inactive,–,–,–,0.7% (inactive),9.59,11.7,inactive,–,> 9.22 µM (inactive),–,1.58 µM (active),–,–,–
